# Test results taken from PubChem BioAssay (Tox21).
# Results filed as inconclusive are left out. A call without a number means that no potency is given here. Unmarked numbers belong to inactive results. The source made the active and inactive calls. Calls follow the shape of the dose curve; as a rule, active = well fitted activation curve with a large enough effect in the repeat runs; inconclusive = weak or mixed curves; inactive = flat fitted curve, though single readings scatter.
# Assay: A CellTox Green Cytotoxicity Assay to monitor cytotoxicity in HEK293 cells - 40 hour (AID 1224871); also: nearly all actives have a fitted effect of over 45% in size
# Details: CellTox Green fluorescence; series mostly up to 76.8 µM
# Text: National Center for Advancing Translational Sciences [NCATS]
# NIH Chemical Genomics Center [NCGC]
# U.S. Environmental Protection Agency [EPA]
# National Institutes of Environmental Health Sciences [NIEHS]
# National Toxicology Program [NTP]
# Cell-based models are critical for drug discovery. Determining the natural cytotoxic effects resulting from test compounds is an essential research activity. A CellTox Green Cytotoxicity Assay to monitor cytotoxicity in real time of continues cell culture during 40 hours of the compound treatment was used to screen Tox21 10K library compounds in Hek293 cells. CellTox Green Cytotoxicity Assay is a nonlytic, homogeneous, biofluorescent method to measure cytotoxicity in cell culture after experimental manipulation. The assay system uses a proprietary asymmetric cyanine dye that is excluded from viable cells but preferentially stains the dead cell's DNA. […] Viable cells produce no appreciable increases in fluorescence. Therefore, the fluorescence signal produced by the binding interaction with dead cell DNA is proportional to cytotoxicity.
# The mixture of Hek293 cell suspension and reagents were dispensed at 600cells/6 ul/well in 1536-well tissue culture treated black solid bottom plates using a Multidrop dispenser. After the assay plates were incubated at a 37 C/5% CO2 incubator for 5 hours, 23 nL of compounds dissolved in DMSO, positive and negative controls was transferred to the assay plate by a pintool work station. The plates were incubated at 37 C for 40 hours. The fluorescence intensity were measured at 0h, 8h, 16h, 24h, 32h and 40h time points using ViewLux plate reader during compound treatment.
# Potency is read from the fitted curve at half-maximal effect.
SMILES,Potency,cytotoxicity increase
COc1cc(/C=C/C(=O)CC(=O)/C=C/c2ccc(O)c(OC)c2)ccc1O,24.7 µM (active),
Cc1ccc(C=O)cc1,inactive,
O=C1c2ccccc2C(=O)c2c(Cl)cccc21,inactive,
CC(CC(C)(C)C)CC(C)(C)CC(C)(C)C (stereo not given),inactive,
ClC(c1ccccc1)(c1ccccc1)c1ccccc1,inactive,
COc1c(Br)cc(Br)c(C)c1Br,inactive,
O=C1CCC(=O)N1,inactive,
CCC(=O)OC/C=C(\C)CCC=C(C)C,inactive,
O=S(=O)(c1ccc(OCc2ccccc2)cc1)c1ccccc1O,inactive,
Oc1ccc2c(c1)CCC2,inactive,
C[C@H]1O[C@@H](O[C@H]2CC[C@@]3(C)[C@H](CC[C@@H]4[C@@H]3C[C@@H](O)[C@]3(C)[C@@H](C5=CC(=O)OC5)CC[C@]43O)C2)C[C@H](O)[C@@H]1O[C@H]1C[C@H](O)[C@H](O[C@H]2C[C@H](O)[C@H](O[C@@H]3O[C@H](CO)[C@@H](O)[C@H](O)[C@H]3O)[C@@H](C)O2)[C@@H](C)O1,inactive,
CC(=O)Nc1ccc(N=Nc2cc(C)ccc2O)cc1,inactive,
C=C1CC[C@H]2O[C@]2(C)CC[C@@H]2[C@@H]1CC2(C)C,inactive,
Cc1ccc2n[nH]nc2c1,inactive,
CC(C)(C)c1cc(CCC(=O)OCCSCCOC(=O)CCc2cc(C(C)(C)C)c(O)c(C(C)(C)C)c2)cc(C(C)(C)C)c1O,inactive,
CCCCCN=C(N)N/N=C/c1c[nH]c2ccc(OC)cc12,6.74 µM (active),
O=c1[nH]cccc1O,inactive,
C=C(C)CCO,inactive,
NC(=O)c1ccccc1Cl,inactive,
CCc1c(C)cc(N)c(CC)c1N,inactive,

SMILES,Potency,cytotoxicity increase
O=C(Nc1ccc([N+](=O)[O-])cc1)Nc1ccc([N+](=O)[O-])cc1 (tested in a mixture with another compound),inactive,
CCN(CC)c1ccc(C=O)cc1,inactive,
CN(C[C@@H](CC[N+]12CCC(C3CCCCC3)(CC1)CC2)c1ccc(Cl)c(Cl)c1)C(=O)c1cc(C(F)(F)F)cc(C(F)(F)F)c1,27.5 µM (active),
c1ccc2occc2c1,inactive,
Cc1cc(Br)ccc1NC(=O)CCl,30.9 µM (active),
CCOc1nc(F)cc2nc(S(=O)(=O)Nc3c(Cl)cccc3C(=O)OC)nn12,inactive,
CC(C=O)c1ccccc1 (stereo not given),inactive,
Cn1c(=O)[nH]c2ncn(C)c2c1=O,inactive,
CCCCCCCCSCc1cc(C)c(O)c(CSCCCCCCCC)c1,inactive,
C=COCCCC,inactive,
O=C(O)CN(CCCN(CC(=O)O)CC(=O)O)CC(=O)O,,0.268% [at 15.8 µM]
CC(C)(C)c1ccc(OC2CCCCC2O)cc1 (stereo not given),49 µM (active),
CCN(CCC#N)c1ccc(N=Nc2ccc([N+](=O)[O-])cc2)cc1,inactive,
Cc1ccc(S(=O)(=O)C(I)I)cc1,19.5 µM (active),
Nc1ccc2c(S(=O)(=O)O)cccc2c1S(=O)(=O)O,inactive,
c1ccc(C[P+](c2ccccc2)(c2ccccc2)c2ccccc2)cc1,4.9 µM (active),
CCN(CC)c1ccc2c(c1)Oc1cc(N(CC)CC)ccc1C21OC(=O)c2ccccc21,16.9 µM (active),
Clc1cccc(Cl)n1,inactive,
c1ccc(-c2ccc(C(c3ccccc3)n3ccnc3)cc2)cc1 (stereo not given),inactive,
O=c1cc[nH]cc1,inactive,
